Experimental data published in PubChem BioAssay (EPA / NIEHS).
Calls of active or inactive are those of the source. How the source made its calls: active means hit-call score of the fitted dose curve at least 0.9, where 1 is the maximum; inactive means score below 0.9.

How the values were obtained:
Details in all cases: mRNA level, 48 h; actives raise or lower the signal
[1] = read-out: Cytochrome P450 7A1 (Homo sapiens) (UniProt P22680); test: LTEA_HepaRG_CYP7A1: Life Technologies and Expression Analysis (LTEA) Assay for Cytochrome P450 7A1 (CYP7A1) using HepaRG (AID 2283496)
Summary of the method: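 HepaRG cells plated 48 h, then switched to serum-free induction medium and exposed in duplicate for 48 h to 8-point half-log series from 100 uM in 0.5% DMSO. CYP7A1 mRNA by qRT-PCR (TaqMan), normalized to ACTB/GAPDH/POLR2A; bidirectional fit versus DMSO.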

[2] = read-out: Glutathione S-Transferase (GSTA2), GSTA2 (gene 2939); test: LTEA_HepaRG_GSTA2: Life Technologies and Expression Analysis (LTEA) Assay for Glutathione S-Transferase (GSTA2) using HepaRG (AID 2283497)
Summary of the method: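 Human HepaRG cells, plated 48 h, then exposed in serum-free induction medium for 48 h to eight half-log concentrations up to 100 uM in 0.5% DMSO, duplicate. GSTA2 mRNA by qRT-PCR, normalized to ACTB/GAPDH/POLR2A; bidirectional fit versus DMSO.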

[3] = read-out: Glutamate-cysteine ligase catalytic (GCLC), GCLC (gene 2729); test: LTEA_HepaRG_GCLC: Life Technologies and Expression Analysis (LTEA) Assay for Glutamate-cysteine ligase catalytic (GCLC) using HepaRG (AID 2283498)
Summary of the method: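 Differentiated human HepaRG cells, plated 48 h then switched to serum-free induction medium, were exposed in duplicate for 48 h to 8 half-log concentrations topping at 100 uM in 0.5% DMSO. GCLC mRNA was quantified by qRT-PCR against ACTB, GAPDH and POLR2A.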

[4] = read-out: growth arrest and DNA damage 45 (GADD45G), GADD45G (gene 10912); test: LTEA_HepaRG_GADD45G: Life Technologies and Expression Analysis (LTEA) Assay for growth arrest and DNA damage 45 (GADD45G) using HepaRG (AID 2283499)
Summary of the method: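 Differentiated human HepaRG cells in serum-free induction medium were exposed for 48 h to 8 half-log concentrations up to 100 uM in 0.5% DMSO, in duplicate. GADD45G mRNA was measured by TaqMan qRT-PCR, normalised to ACTB, GAPDH and POLR2A, and fitted bidirectionally against DMSO.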

[5] = read-out: Glutamate-cysteine ligase regulatory (GCLM), GCLM (gene 2730); test: LTEA_HepaRG_GCLM: Life Technologies and Expression Analysis (LTEA) Assay for Glutamate-cysteine ligase regulatory (GCLM) using HepaRG (AID 2283500)
Summary of the method: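 Differentiated HepaRG cells exposed 48 h in serum-free induction medium to eight half-log concentrations up to 100 uM (0.5% DMSO). GCLM mRNA by TaqMan qRT-PCR, normalized to ACTB, GAPDH and POLR2A; bidirectional fit versus DMSO.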

[6] = read-out: Glutathione S-transferase M3 (GSTM3), GSTM3 (gene 2947); test: LTEA_HepaRG_GSTM3: Life Technologies and Expression Analysis (LTEA) Assay for Glutathione S-transferase M3 (GSTM3) using HepaRG (AID 2283501)
Summary of the method: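 Differentiated HepaRG cells in serum-free induction medium were exposed in duplicate for 48 h to 8 half-log concentrations up to 100 uM in 0.5% DMSO. GSTM3 mRNA was measured by TaqMan qRT-PCR, normalized to ACTB/GAPDH/POLR2A, and fitted bidirectionally versus DMSO.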

[7] = read-out: Heat shock 70 kDa protein 1 (HSPA1A), gene 3303; test: LTEA_HepaRG_HSPA1A: Life Technologies and Expression Analysis (LTEA) Assay for Heat shock 70 kDa protein 1 (HSPA1A) using HepaRG (AID 2283502)
Summary of the method: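 Human HepaRG cells in serum-free induction medium were exposed in duplicate for 48 h to 8 half-log concentrations, highest 100 uM, in 0.5% DMSO. HSPA1A mRNA read by TaqMan qRT-PCR, normalized to ACTB, GAPDH, POLR2A, fitted bidirectionally against DMSO.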

[8] = read-out: 3-Hydroxy-3-Methylglutaryl-CoA Synthase 2 (HMGCS2), HMGCS2 (gene 3158); test: LTEA_HepaRG_HMGCS2: Life Technologies and Expression Analysis (LTEA) Assay for 3-Hydroxy-3-Methylglutaryl-CoA Synthase 2 (HMGCS2) using HepaRG (AID 2283504)
Summary of the method: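 Differentiated human HepaRG cells were exposed in duplicate for 48 h in serum-free induction medium to eight concentrations (top 100 uM, half-log steps, 0.5% DMSO). HMGCS2 mRNA was quantified by TaqMan qRT-PCR, normalised to ACTB, GAPDH and POLR2A, then fitted bidirectionally against DMSO.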

HGF (gene 3082) = test: LTEA_HepaRG_HGF: Life Technologies and Expression Analysis (LTEA) Assay for Hepatocyte Growth Facto (HGF) using HepaRG (AID 2283505)
Summary of the method: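 Differentiated human HepaRG cells in serum-free induction medium were exposed in duplicate for 48 h to eight concentrations (top 100 uM, half-log steps, 0.5% DMSO). HGF mRNA was quantified by qRT-PCR, normalized to ACTB, GAPDH and POLR2A.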

[9] = read-out: Insulin Like Growth Factor 1 (IGF1), IGF1 (gene 3479); test: LTEA_HepaRG_IGF1: Life Technologies and Expression Analysis (LTEA) Assay for Insulin Like Growth Factor 1 (IGF1) using HepaRG (AID 2283506)
Summary of the method: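 Differentiated HepaRG cells in serum-free induction medium, exposed 48 h in duplicate to 8 half-log concentrations up to 100 uM in 0.5% DMSO. IGF1 mRNA by Fluidigm qRT-PCR, normalised to ACTB, GAPDH and POLR2A.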

[10] = read-out: Intercellular Adhesion Molecule 1 (ICAM1), ICAM1 (gene 3383); test: LTEA_HepaRG_ICAM1: Life Technologies and Expression Analysis (LTEA) Assay for Intercellular Adhesion Molecule 1 (ICAM1) using HepaRG (AID 2283507)
Summary of the method: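 Differentiated HepaRG cells in serum-free induction medium were exposed in duplicate for 48 h to eight half-log concentrations up to 100 uM in 0.5% DMSO. Transcript levels were measured by qRT-PCR normalized to ACTB, GAPDH and POLR2A; bidirectional fits relative to DMSO.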

[11] = read-out: Insulin-like growth factor-binding protein 1 (IGFBP1), IGFBP1 (gene 3484); test: LTEA_HepaRG_IGFBP1: Life Technologies and Expression Analysis (LTEA) Assay for Insulin-like growth factor-binding protein 1 (IGFBP1) using HepaRG (AID 2283508)
Summary of the method: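 Differentiated human HepaRG cells in serum-free induction medium were exposed in duplicate for 48 h to eight concentrations, top 100 uM with half-log dilutions, in 0.5% DMSO. Transcript levels came from qRT-PCR normalised to ACTB, GAPDH and POLR2A, fitted bidirectionally against DMSO.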

[12] = read-out: Interleukin 6 (IL6), IL6 (gene 3569); test: LTEA_HepaRG_IL6: Life Technologies and Expression Analysis (LTEA) Assay for Interleukin 6 (IL6) using HepaRG (AID 2283509)
Summary of the method: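 Differentiated human HepaRG cells, plated 48 h then switched to serum-free induction medium, were exposed in duplicate for 48 h to eight half-log concentrations up to 100 uM in 0.5% DMSO. IL6 mRNA measured by qRT-PCR, normalized to ACTB/GAPDH/POLR2A.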

[13] = read-out: Interleukin 6 Receptor (IL6R), IL6R (gene 3570); test: LTEA_HepaRG_IL6R: Life Technologies and Expression Analysis (LTEA) Assay for Interleukin 6 Receptor (IL6R) using HepaRG (AID 2283510);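 on AC50: TaqMan qRT-PCR signal normalized to ACTB GAPDH and POLR2A housekeeping genes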
Summary of the method: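 Differentiated HepaRG cells, plated 48 h, then exposed in duplicate for 48 h in serum-free induction medium to 8 half-log concentrations (top 100 uM, 0.5% DMSO). IL6R mRNA measured by TaqMan qRT-PCR, normalized to ACTB/GAPDH/POLR2A; bidirectional fit vs DMSO.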

[14] = read-out: Potassium channel subfamily K member 1 (KCNK1), KCNK1 (gene 3775); test: LTEA_HepaRG_KCNK1: Life Technologies and Expression Analysis (LTEA) Assay for Potassium channel subfamily K member 1 (KCNK1) using HepaRG (AID 2283511)
Summary of the method: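 Differentiated human HepaRG cells in serum-free induction medium were exposed in duplicate for 48 h to 8 half-log concentrations up to 100 uM in 0.5% DMSO. KCNK1 mRNA was measured by TaqMan qRT-PCR, normalized to ACTB, GAPDH and POLR2A, and fitted bidirectionally versus DMSO.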

[15] = read-out: Keratin 19 (KRT19), KRT19 (gene 3880); test: LTEA_HepaRG_KRT19: Life Technologies and Expression Analysis (LTEA) Assay for Keratin 19 (KRT19) using HepaRG (AID 2283512)
Summary of the method: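 Differentiated human HepaRG cells, plated 48 h, were exposed in duplicate for 48 h in serum-free induction medium to eight half-log concentrations up to 100 uM in 0.5% DMSO. KRT19 mRNA was quantified by qRT-PCR, normalized to ACTB, GAPDH and POLR2A, and fitted bidirectionally versus DMSO.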

[16] = read-out: Lipase C (LIPC), LIPC (gene 3990); test: LTEA_HepaRG_LIPC: Life Technologies and Expression Analysis (LTEA) Assay for Lipase C (LIPC) using HepaRG (AID 2283514)
Summary of the method: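 Differentiated human HepaRG cells in serum-free induction medium were exposed in duplicate for 48 h to eight concentrations (top 100 uM, half-log steps, 0.5% DMSO). LIPC mRNA was quantified by TaqMan qRT-PCR, normalized to ACTB, GAPDH and POLR2A, with bidirectional fitting versus DMSO.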

[17] = read-out: Lipoprotein lipase (LPL), LPL (gene 4023); test: LTEA_HepaRG_LPL: Life Technologies and Expression Analysis (LTEA) Assay for Lipoprotein lipase (LPL) using HepaRG (AID 2283515)
Summary of the method: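 Differentiated human HepaRG cells in serum-free induction medium were exposed in duplicate for 48 h to eight half-log concentrations (top 100 uM) in 0.5% DMSO. LPL mRNA was quantified by TaqMan qRT-PCR, normalized to ACTB, GAPDH and POLR2A.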

[18] = read-out: Hypoxia-inducible factor 1-alpha (Homo sapiens) (UniProt Q16665); test: LTEA_HepaRG_HIF1A: Life Technologies and Expression Analysis (LTEA) Assay for Hypoxia-inducible factor 1 (HIF1A) Trancription factor using HepaRG (AID 2283503)
Summary of the method: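 Differentiated HepaRG cells in serum-free induction medium exposed 48 h, in duplicate, to 8-point half-log series from 100 uM in 0.5% DMSO. HIF1A mRNA measured by TaqMan qRT-PCR, normalized to ACTB/GAPDH/POLR2A, fitted bidirectionally versus DMSO.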

[19] = read-out: JUN Transcription Factor, JUN (gene 3725); test: LTEA_HepaRG_JUN: Life Technologies and Expression Analysis (LTEA) Assay for JUN Transcription Factor using HepaRG (AID 2283513)
Summary of the method: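 HepaRG cells, 48 h post-plating, exposed 48 h in serum-free induction medium to 8-point half-log series (top 100 uM, 0.5% DMSO), duplicate; mRNA by qRT-PCR (TaqMan, Fluidigm), normalized to ACTB/GAPDH/POLR2A; bidirectional fit vs DMSO.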

Hypoxia-inducible factor 1-alpha (Homo sapiens), sequence (Q16665 whole entry, looked up): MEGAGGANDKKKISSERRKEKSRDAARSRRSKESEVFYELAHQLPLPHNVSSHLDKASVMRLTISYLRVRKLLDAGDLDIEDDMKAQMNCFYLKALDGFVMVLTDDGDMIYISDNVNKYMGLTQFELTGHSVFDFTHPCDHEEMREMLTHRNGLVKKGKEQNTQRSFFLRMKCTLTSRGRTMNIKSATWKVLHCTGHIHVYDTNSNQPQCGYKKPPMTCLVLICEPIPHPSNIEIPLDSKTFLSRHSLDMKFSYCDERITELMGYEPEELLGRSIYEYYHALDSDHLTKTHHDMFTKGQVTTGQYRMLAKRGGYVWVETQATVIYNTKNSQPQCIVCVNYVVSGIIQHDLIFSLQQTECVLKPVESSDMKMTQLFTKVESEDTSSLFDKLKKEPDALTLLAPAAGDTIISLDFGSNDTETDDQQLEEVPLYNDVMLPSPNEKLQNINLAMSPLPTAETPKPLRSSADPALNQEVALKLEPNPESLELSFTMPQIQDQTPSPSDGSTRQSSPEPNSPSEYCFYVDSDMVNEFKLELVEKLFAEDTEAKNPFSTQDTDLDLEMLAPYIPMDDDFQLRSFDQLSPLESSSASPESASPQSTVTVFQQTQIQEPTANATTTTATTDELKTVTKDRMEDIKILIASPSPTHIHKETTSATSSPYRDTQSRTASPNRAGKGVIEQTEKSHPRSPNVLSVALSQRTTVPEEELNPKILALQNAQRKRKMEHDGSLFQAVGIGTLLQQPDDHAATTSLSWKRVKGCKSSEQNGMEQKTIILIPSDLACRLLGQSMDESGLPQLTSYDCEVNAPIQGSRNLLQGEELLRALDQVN

Cc1cn([C@H]2C[C@H](N=[N+]=[N-])[C@@H](CO)O2)c(=O)[nH]c1=O
outcome [1]: inactive | outcome [2]: inactive | outcome [3]: inactive | outcome [4]: inactive | outcome [5]: inactive | outcome [6]: inactive | outcome [7]: inactive | outcome [8]: inactive | outcome (HGF (gene 3082)): inactive | outcome [9]: inactive | outcome [10]: inactive | outcome [11]: inactive | outcome [12]: inactive | outcome [13]: inactive | outcome [14]: inactive | outcome [15]: inactive | outcome [16]: inactive | outcome [17]: inactive

c1ccc(C[n+]2cccc3ccccc32)cc1
AC50 [1]: 33.7 µM (active) | AC50 [2]: 75 µM (active) | AC50 [3]: 85.9 µM (active) | AC50 [4]: 43.6 µM (active) | AC50 [5]: 62.7 µM (active) | outcome [6]: inactive | AC50 [7]: 22.8 µM (active) | outcome [18]: inactive | AC50 [8]: 31 µM (active) | outcome (HGF (gene 3082)): inactive | AC50 [9]: 20.7 µM (active) | AC50 [10]: 70.8 µM (active) | AC50 [11]: 34.6 µM (active) | AC50 [13]: 50 µM (active) | outcome [14]: inactive | AC50 [15]: 28.6 µM (active) | AC50 [16]: 32 µM (active) | AC50 [17]: 32.8 µM (active)

CC(O)CC(C)(C)O (configuration not stated)
outcome [1]: inactive | outcome [2]: inactive | outcome [3]: inactive | outcome [4]: inactive | outcome [5]: inactive | outcome [6]: inactive | outcome [7]: inactive | outcome [18]: inactive | outcome [8]: inactive | outcome (HGF (gene 3082)): inactive | outcome [9]: inactive | outcome [10]: inactive | outcome [11]: inactive | outcome [12]: inactive | outcome [13]: inactive | outcome [14]: inactive | outcome [15]: inactive | outcome [16]: inactive | outcome [17]: inactive

CCCCOC(=O)c1ccc(O)cc1
outcome [1]: inactive | outcome [2]: inactive | outcome [3]: inactive | outcome [4]: inactive | outcome [5]: inactive | outcome [6]: inactive | outcome [7]: inactive | outcome [8]: inactive | outcome (HGF (gene 3082)): inactive | outcome [9]: inactive | outcome [10]: inactive | outcome [11]: inactive | outcome [12]: inactive | outcome [13]: inactive | outcome [14]: inactive | outcome [15]: inactive | outcome [19]: inactive | outcome [16]: inactive | outcome [17]: inactive

O=C(Nc1ccc(Cl)cc1)Nc1ccc(Cl)c(Cl)c1
AC50 [1]: 26 µM (active) | AC50 [2]: 27.2 µM (active) | AC50 [4]: 22.8 µM (active) | outcome [5]: inactive | outcome [6]: inactive | AC50 [7]: 29.1 µM (active) | AC50 [18]: 72.1 µM (active) | AC50 [8]: 28.6 µM (active) | AC50 (HGF (gene 3082)): 50 µM (active) | AC50 [9]: 24.4 µM (active) | outcome [10]: inactive | AC50 [11]: 27.7 µM (active) | AC50 [12]: 23.3 µM (active) | outcome [13]: inactive | AC50 [14]: 29 µM (active) | AC50 [15]: 14.6 µM (active) | AC50 [16]: 15.1 µM (active) | AC50 [17]: 12.7 µM (active)
